This is a sample that favours compounds with a hit; in the whole collection about 9.3% have one here.
ELG1 genotox – induces genotoxicity in HEK293T cells with luciferase-tagged ELG1. hit rate 1.3% among 330,000. Potency, µM (top dose mostly 46 µM), inactives show at the top dose activity change, positive = activation, actives largely listed as activators. HEK293T ELG1-luciferase reporter, luminescence, 16 h; also: % of control where 0% means no effect; nearly all actives have a fitted effect of over 60% in size
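Genotoxic stress is detected as increased luminescence from luciferase-tagged ELG1 in HEK293T cells, measured with ONE-Glo after a 16 hr treatment at 37 °C.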
FLuc modulator – inhibits or activates purified firefly luciferase, miR-21 counter-screen. Potency, µM (highest dose often 57.5 µM), for inactives: at the highest dose activity change, negative = inhibition, actives largely listed as inhibitors. hit rate 6.9% among 360,000. purified FLuc, Km substrates, luminescence inhibition;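 also: plate controls were vehicle for no effect and reference inhibitor for full effect; nearly all actives have a fitted effect of over 55% in size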
Target sequence (P08659 whole entry, looked up): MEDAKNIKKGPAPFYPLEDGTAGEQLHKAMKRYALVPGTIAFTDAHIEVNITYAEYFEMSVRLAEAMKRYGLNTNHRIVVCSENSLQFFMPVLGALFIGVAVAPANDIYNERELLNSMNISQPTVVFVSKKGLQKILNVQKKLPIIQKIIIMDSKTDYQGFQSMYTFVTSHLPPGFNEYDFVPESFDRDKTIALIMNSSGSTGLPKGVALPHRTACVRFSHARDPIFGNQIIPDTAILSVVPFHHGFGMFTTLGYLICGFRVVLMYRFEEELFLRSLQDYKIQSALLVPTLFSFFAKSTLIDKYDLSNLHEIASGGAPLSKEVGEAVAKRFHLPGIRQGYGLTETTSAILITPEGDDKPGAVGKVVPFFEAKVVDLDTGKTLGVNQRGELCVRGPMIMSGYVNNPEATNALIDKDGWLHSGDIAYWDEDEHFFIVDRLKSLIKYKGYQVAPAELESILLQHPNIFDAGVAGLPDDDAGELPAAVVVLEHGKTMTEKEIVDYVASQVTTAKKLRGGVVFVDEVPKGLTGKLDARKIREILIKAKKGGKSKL
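Biochemical qHTS of compounds, final roughly 60 µM downward over six points, against 10 nM purified firefly luciferase using Km concentrations of substrates (10 uM D-luciferin, 10 uM ATP) in Tris acetate pH 7.5 buffer; luminescence output.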
ELG1 DNA repair – inhibitors of ELG1-dependent DNA repair in HEK293T cells. Potency, µM (titrated, usually from 46.1 µM), for the others: at the highest dose activity change, negative = inhibition, hits mostly inhibitors. HEK293T ELG1-luciferase reporter, luminescence, 16 h; DNA damage induced by 5-fluorouridine. hit rate 2.3% among 330,000; also: % is scaled to controls: 0 for no effect and ±100 for the full control effect; nearly all actives have a fitted effect of over 55% in size
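HEK293T cells expressing luciferase-tagged ELG1 (2,000/well) received 5-Fluorouridine plus compound or DMSO for 16 hr at 37 °C. Luciferase was read by ONE-Glo luminescence after 30 min at room temperature.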
NPC1 prom act – NPC1 promoter activation; Huh7 NPC1 promoter luciferase reporter, 24 h; Potency, µM (series often up to 9.22 µM), inactives show top-dose activation, hits mostly activators; hit rate 2.4% among 320,000; also: % of control where 0% means no effect; nearly all actives have a fitted effect of over 60% in size
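In 1536-well qHTS, Huh7 cells harboring an NPC1 promoter–luciferase construct received compound for 24 h; activation was quantified by luminescence following luciferase reagent addition.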
SMN2 splice up – enhancers of SMN2 splice variant expression; HEK293 SMN2-luciferase splicing reporter, luminescence, 30-36 h; Potency, µM (doses to about 46.1 µM), for inactives: at the highest dose activity change, positive = activation, actives largely listed as activators; hit rate 2.8% among 210,000; AID 1458; also: % of control where 0% means no effect; nearly all actives have a fitted effect of over 55% in size
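HEK293 cells carry an SMN2 […]–luciferase reporter in which exon 7 inclusion puts luciferase in frame. Cells were plated 10-12 h before compound addition, then incubated 30-36 h at 37C. ONE-Glo luminescence was read; sodium butyrate at 4.5 mM final served as control.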
Rab9 prom act – activators of Rab9 promoter; hit rate 2.8% among 320,000; Huh7 Rab9 promoter-luciferase reporter, luminescence, 24 h; AID 485297; Potency, µM (doses to about 9.22 µM), without a hit: at the top dose activation, negative = inhibition, most hits filed as activators; also: % of control where 0% means no effect; nearly all actives have a fitted effect of over 60% in size
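Steps: seed 1500 Huh7 Rab9-luc cells per well, rest 2 h at 37 °C; add compound in DMSO; incubate 24 h; add luciferase reagent, 10 min ambient; read luminescence.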
Numbers without * were called inactive; ? = inconclusive; . = no result given; [ ] = dose if it differs, or a comment. Calls follow the shape of the dose curve; as a rule, active = well fitted curve in the direction sought with a large enough effect; inconclusive = small, poorly fitted or top-dose-only effect, or another doubt; inactive = no such curve, though single readings can be large; an effect the other way counts as inactive or inconclusive. Potency is read from the fitted curve at half-maximal effect.

SMILES | ELG1 genotox | FLuc modulator | ELG1 DNA repair | NPC1 prom act | SMN2 splice up | Rab9 prom act
Cc1ccc(N/C=C/C(=O)c2cccs2)cc1 | 0.16µM* | 0.12µM* | ? | ? | 2µM* | 0.14µM*
Cc1cccc(Cc2cnc(NC(=O)c3ccc(C)o3)s2)c1 | 5.8µM* | 9.5µM* | ? | ? | -2% | ?
CCCCC/C=C\C/C=C\C/C=C\CC1OC1CCCC(=O)O (configuration not stated) | . | . | . | . | 11% | .
c1ccc2nc(-c3nc4ccccc4[nH]3)ccc2c1 | . | 0.3µM* | ? | 2.8µM* | 0.4µM* | 0.63µM*
COc1ccc(C2=NS(=O)(=O)N(C)C(C(=O)N3CCc4ccccc4C3)=C2)cc1OC | -10% | -5% | 18µM* | -11% | . | -25%
CCOc1ccc(OCC)c(NS(=O)(=O)c2ccc3c(c2)CCN3C(=O)C2CCC2)c1 | -8% | -1% | -7% | -4% | -7% | -4%
Cn1c(N)c(C(=O)COC(=O)CC(NC(=O)c2ccccc2Cl)c2ccccc2)c(=O)n(C)c1=O (configuration not stated) | -11% | -2% | -16% | 0% | 10% | -2%
CCN1CCN(c2ccc(NC(=O)c3cc4ccccc4cc3OC)cc2C)CC1 | ? | 8.5µM* | ? | 29% | . | ?
COc1cccc(CNC(=O)c2oc3ccc4c(c3c2C)C(=O)CC(C)(C)O4)c1OC | . | 3.4µM* | . | . | 6% | .
CC(C)(C)c1ccc(S(=O)(=O)NCC(=O)Nc2ccc(-c3nc4ccccc4s3)cc2)cc1 | ? | ? | ? | -2% | 11µM* | 27%
Cc1cc(NC(=O)c2c(F)cccc2Cl)n(-c2nc3ccccc3[nH]2)n1 | -19% | -4% | 21µM* | -5% | -20% | 1%
NC(=O)c1ccccc1NS(=O)(=O)c1cccs1 | -1% | 4% | 0% | -1% | . | -2%
COc1ccc(C(=O)OCC(=O)N(C)C2CCS(=O)(=O)C2)cc1Br (configuration not stated) | 6% | 5% | ? | -3% | . | 8%
COc1ccc(Br)cc1/C=C/c1ccc2cccc(O)c2n1 | 4% | ? | -17% | 28% | . | 8%
Cn1c(Cc2ccccc2)nnc1SCC(=O)Nc1ccc(N2CCOCC2)cc1 | 2% | ? | ? | 9% | . | 5%
CCOC(=O)C1CCCN(C(=O)c2ccc3nc(-c4ccc(OC)c(OC)c4)c(-c4ccc(OC)c(OC)c4)nc3c2)C1 (configuration not stated) | -1% | 1% | 1.8µM* | -3% | . | 3%
Cc1ccc(C)c(NC(=O)Nc2cccc(-c3cn4cccnc4n3)c2)c1 | . | -3% | . | . | -4% | .
CCOC(=O)CNc1c(-c2ccccc2)nc2ccc(Cl)cn12 | 9% | 9.5µM* | ? | 28% | 0% | 23%
CCOC(=O)Cc1csc(NC(=O)c2ccc(Cl)s2)n1 | 13% | ? | -25% | -11% | . | 1%
CCc1nc(CN2CCN(Cc3ccc(F)c(F)c3)C(CCO)C2)c(C)[nH]1 (configuration not stated) | -1% | -1% | -9% | -1% | . | -8%
Cc1occc1C(=O)O/N=C(\N)c1ccccc1 | ? | 1.9µM* | ? | 0.45µM* | . | 0.45µM*
CC(C)Cc1nnc(NC(=O)CC(=O)Nc2ccccc2C(=O)O)s1 | 8% | 15µM* | ? | 12% | -10% | 7%
O=C(CNC(=O)c1ccc(F)cc1)N/N=C/c1cc(Br)ccc1OCc1ccccc1 | -6% | 2% | ? | -3% | 9% | -5%
CCC(C)(C)NC(=O)C(c1ccc(F)cc1)N(CCOC)C(=O)CCC(=O)Nc1nccs1 (configuration not stated) | -3% | -1% | -2% | 3% | . | -4%
COc1cc(/C=C/c2nnc3c4ccccc4ncn23)cc(OC)c1OC | -6% | ? | 6.5µM* | 8% | . | 23%
SMILES | ELG1 genotox | FLuc modulator | ELG1 DNA repair | NPC1 prom act | SMN2 splice up | Rab9 prom act
CSc1ccccc1NC(=O)c1cc(CC(C)C)on1 | 21µM* | ? | ? | ? | ? | ?
Cc1ccc(OC(C)C(=O)N=Nc2c(O)[nH]c3ccc([N+](=O)[O-])cc23)cc1 (configuration not stated) | -7% | 1% | -9% | -4% | . | 3%
c1csc(-c2noc(COc3ccc4c(c3)CCCC4)n2)c1 | 18µM* | 11µM* | ? | 4µM* | 13µM* | 2.8µM*
CC1=C(C(N)=O)C(c2ccc(Cl)c(Cl)c2)n2ncnc2N1 (configuration not stated) | 3% | 2% | 5% | 1% | . | -6%
COc1ccc(NC(=O)CSc2nc(-c3ccco3)cc(C(F)(F)F)n2)c(OC)c1 | . | 0% | . | . | -3% | .
N#Cc1nc(-c2ccc(F)cc2)oc1NCc1ccco1 | 5% | ? | ? | 12% | . | 15%
CCOc1ccc(NC(=O)CCS(=O)(=O)c2ccc3nc(C)sc3c2)cc1 | . | 1% | . | . | . | .
COc1cccc2cc(C(=O)NCc3ccco3)c(=Nc3ccc(C(=O)O)cc3)oc12 | 21µM* | ? | ? | 12% | -51% | 1%
Cc1ccc(C(=O)NCC(=O)OCC(=O)Nc2cc(S(=O)(=O)N3CCOCC3)ccc2C)cc1 | -4% | ? | 22% | -3% | . | -9%
Cc1ccc(C)c(N=Nc2ccc(O)c3ncccc23)c1 | ? | 11µM* | ? | ? | -96% | 8%
C(=N\Nc1nc2ccccc2[nH]1)/c1ccccc1 | ? | 11µM* | ? | ? | 13µM* | ?
CC1(C)Cc2c(c(N3CCOCC3)nc3sc(C(=O)Nc4ccc(Cl)cc4)c(N)c23)CO1 | 1% | -10% | 0.92µM* | -13% | 4% | -6%
Cc1occc1-c1nnc(SCC(=O)Nc2c(F)cccc2F)n1C | 6% | 1% | 28% | -5% | . | -8%
CC12CCC(C(=O)N/N=C/c3ccc(O)cc3O)(OC1=O)C2(C)C (configuration not stated) | 11% | -3% | 13µM* | -14% | . | -21%
COc1ccc(C(=O)N2CCC3(CC2)CN(c2ccc(-c4ccccc4)cc2)C3)cc1 | . | . | . | . | -21% | .
CCn1cc(Cl)c(C(=O)Nc2ccc(OC)c(OC)c2)n1 | -7% | 15µM* | 14% | 26% | -42% | ?
C1CCCC(NC2=NCCO2)CCC1 | -2% | -2% | -4% | -1% | . | 2%
Cc1cc(C)c(C#N)c(SCC(=O)N2CCCCC2)n1 | 0% | 5% | 15% | 0% | 6% | -1%
Cc1ccccc1-c1noc(-c2cc(C(C)C)[nH]n2)n1 | . | 11µM* | . | . | . | .
CCOc1ccc(OCc2cccc(C(=O)N3CCCCCC3)c2)cc1 | ? | 0.54µM* | ? | 0.32µM* | 1.8µM* | 0.28µM*
